# Reference: PubChem BioAssay AID651548 (Broad Institute, 2012)
# Screen size: about 57,000 compounds; about 200 (0.35%) were called active.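 Rule for the calls: active = mean inhibition of replicates at least 50% and every single replicate also reaching 50%; inconclusive = mean inhibition at least 50% but some replicate falls below 50%; inactive = mean inhibition under 50%.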 This excerpt belongs to a sample that is enriched for actives.
# Biological target: Histone-lysine N-methyltransferase EZH2 (Homo sapiens) (UniProt Q15910)
# Test: EZH2/PRC2 methyltransferase inhibitors, primary screen, biochemical, DELFIA time-resolved fluorescence, single point (AID 651548);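 note: dimethyl H3K27 on biotinylated H3 21-44 peptide detected by antibody; plate controls were median neutral control wells for no effect and median positive control wells for full effect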
# Conditions: PRC2 H3K27 methylation, DELFIA TRF, 1 h; at 12.5 µM; hits give high values
# Histone-lysine N-methyltransferase EZH2 (Homo sapiens), sequence (Q15910 whole entry, looked up): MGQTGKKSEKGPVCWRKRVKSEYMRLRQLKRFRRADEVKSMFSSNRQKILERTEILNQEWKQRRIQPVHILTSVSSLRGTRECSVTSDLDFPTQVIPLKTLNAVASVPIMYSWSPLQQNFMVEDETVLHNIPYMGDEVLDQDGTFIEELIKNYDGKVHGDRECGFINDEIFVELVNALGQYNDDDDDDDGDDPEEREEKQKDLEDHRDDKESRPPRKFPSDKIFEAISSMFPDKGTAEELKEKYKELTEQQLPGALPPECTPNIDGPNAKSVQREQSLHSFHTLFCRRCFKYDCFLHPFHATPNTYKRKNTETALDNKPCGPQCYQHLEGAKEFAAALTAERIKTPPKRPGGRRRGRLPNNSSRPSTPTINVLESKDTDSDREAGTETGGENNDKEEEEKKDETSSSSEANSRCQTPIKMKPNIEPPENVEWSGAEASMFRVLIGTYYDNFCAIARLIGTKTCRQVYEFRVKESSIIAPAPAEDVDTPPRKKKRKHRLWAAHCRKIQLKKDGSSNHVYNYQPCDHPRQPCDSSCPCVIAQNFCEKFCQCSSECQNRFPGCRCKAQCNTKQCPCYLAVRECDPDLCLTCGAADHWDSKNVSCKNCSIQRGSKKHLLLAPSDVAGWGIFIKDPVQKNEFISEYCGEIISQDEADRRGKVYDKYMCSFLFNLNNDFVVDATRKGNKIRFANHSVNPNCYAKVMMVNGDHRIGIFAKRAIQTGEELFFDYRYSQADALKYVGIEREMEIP
row,Structure (SMILES),inhibition
1,C[C@H](NC(=O)C[C@H]1C=C[C@@H](NC(=O)C2CCOCC2)[C@@H](CO)O1)c1ccccc1,3.06% (inactive)
2,O=C(C[C@H]1CC[C@H](NC(=O)c2ccncc2)[C@H](CO)O1)Nc1ccccc1,16.3% (inactive)
3,CO[C@@H](CN(C)S(=O)(=O)c1ccc(C)cc1)[C@@H](C)CN([C@@H](C)CO)S(=O)(=O)c1cccc(Cl)c1,9.64% (inactive)
4,CN(C)CC(=O)N[C@H]1CC[C@@H](CCNC(=O)C2CCCC2)O[C@@H]1CO,4.19% (inactive)
5,CC(C)NC(=O)N[C@@H]1CC[C@H](CC(=O)NC2Cc3ccccc3C2)O[C@H]1CO,-19.2% (inactive)
6,C[C@@H]1CCCCO[C@H](CN(C)C)[C@H](C)CN([C@@H](C)CO)C(=O)c2cc(NS(=O)(=O)c3ccccc3)ccc2O1,-7.21% (inactive)
7,CC(C)NC(=O)N[C@@H]1CC[C@H](CC(=O)NCCN2CCCC2)O[C@@H]1CO,-11.4% (inactive)
8,COc1cccc(-c2cnc3c(c2)C(=O)N([C@@H](C)CO)C[C@H](C)[C@H](CN(C)C(C)=O)O3)c1,1.62% (inactive)
9,CCC(=O)N(C)C[C@H]1Oc2cc(C#CC3CCCC3)ccc2S(=O)(=O)N([C@H](C)CO)C[C@@H]1C,10% (inactive)
10,C[C@H]1CN([C@@H](C)CO)C(=O)c2cccc(NC(=O)Nc3ccccc3)c2O[C@H]1CN(C)Cc1ccc(C(F)(F)F)cc1,-14.8% (inactive)
11,CO[C@H]1CN(C)C(=O)c2cc(NS(=O)(=O)CC(F)(F)F)ccc2OC[C@H](C)N(C(=O)c2ccc3c(c2)OCO3)C[C@H]1C,13% (inactive)
12,COc1ccccc1CNC(=O)C[C@H]1C[C@H]2c3cc(NS(=O)(=O)c4ccc(F)cc4)ccc3O[C@H]2[C@@H](CO)O1,-7.14% (inactive)
13,O=C(C[C@@H]1CC[C@@H](NC(=O)c2ccc3c(c2)OCO3)[C@H](CO)O1)NCc1ccc(Cl)cc1,11.8% (inactive)
14,CO[C@@H]1CN(C)C(=O)c2ccc(NC(=O)C3CC3)cc2OC[C@@H](C)N(Cc2ccncc2)C[C@@H]1C,8.95% (inactive)
15,COc1cccc(-c2ccc3c(c2)O[C@H](CN(C)C(=O)c2ccccc2F)[C@@H](C)CN([C@@H](C)CO)S3(=O)=O)c1,0.0695% (inactive)
16,O=C(C[C@@H]1C[C@@H]2c3cc(NC(=O)NC4CCCC4)ccc3O[C@@H]2[C@H](CO)O1)NCC(F)(F)F,3.2% (inactive)
17,CCCNC(=O)C[C@H]1C[C@@H]2c3cc(NC(=O)NC4CCCC4)ccc3O[C@@H]2[C@@H](CO)O1,5.85% (inactive)
18,COc1cccc(S(=O)(=O)N[C@@H]2C=C[C@H](CC(=O)NC3CCC3)O[C@H]2CO)c1,4.61% (inactive)
19,COc1cccc(NC(=O)Nc2ccc3c(c2)OC[C@@H](C)NC[C@@H](C)[C@H](OC)CN(C)C3=O)c1,-3.01% (inactive)
20,COc1ccccc1-c1cccc(-c2nc(C(=O)N3CCN(C)CC3)cc3c2[C@H](CCO)N([S@@](=O)C(C)(C)C)C3)c1,1.13% (inactive)
21,CO[C@H]1CN(C)C(=O)c2cc(NC(=O)NC(C)C)ccc2OC[C@@H](C)NC[C@@H]1C,4.41% (inactive)

row,Structure (SMILES),inhibition
1,COc1cccc(NC(=O)Nc2ccc3c(c2)C(=O)N(C)C[C@@H](OC)[C@H](C)CN(CC2CC2)[C@H](C)CO3)c1,-8.45% (inactive)
2,CO[C@@H]1CN(C)C(=O)c2ccc(NC(=O)Nc3c(C)noc3C)cc2OC[C@@H](C)NC[C@H]1C,0.549% (inactive)
3,CCCNC(=O)Nc1ccc2c(c1)OC[C@@H](C)N(CCC)C[C@H](C)[C@@H](OC)CN(C)C2=O,0.898% (inactive)
4,COCC#Cc1ccc2c(c1)O[C@H](CN(C)C(=O)CN(C)C)[C@@H](C)CN([C@H](C)CO)S2(=O)=O,-3.07% (inactive)
5,O=C(C[C@@H]1CC[C@H](NC(=O)C2CC2)[C@@H](CO)O1)NCc1ccncc1,3.36% (inactive)
6,CO[C@@H]1CN(C)C(=O)c2cc(NC(=O)c3ccccc3F)ccc2OC[C@H](C)N(C(C)=O)C[C@@H]1C,-5.74% (inactive)
7,O=C(C[C@H]1C[C@H]2c3cc(NC(=O)Nc4ccccc4)ccc3O[C@H]2[C@H](CO)O1)NC1CCCC1,2.44% (inactive)
8,C[C@@H]1CN([C@H](C)CO)S(=O)(=O)c2ccc(C#CCN(C)C)cc2O[C@@H]1CN(C)C(=O)C1CCCCC1,1.46% (inactive)
9,O=C(C[C@@H]1C=C[C@H](NC(=O)Nc2ccc(C(F)(F)F)cc2)[C@H](CO)O1)NCc1cccc(F)c1,-12.8% (inactive)
10,O=C(C[C@@H]1C[C@@H]2c3cc(NS(=O)(=O)c4ccc(F)cc4)ccc3O[C@@H]2[C@H](CO)O1)NCc1cc(F)ccc1F,17% (inactive)
11,CCCN(C)C[C@H]1Oc2cc(C#CCC3CCCC3)ccc2S(=O)(=O)N([C@@H](C)CO)C[C@@H]1C,10.9% (inactive)
12,O=S(=O)(NCC[C@H]1CC[C@@H](NS(=O)(=O)c2ccccc2Cl)[C@@H](CO)O1)c1ccc(Cl)cc1,-8.5% (inactive)
13,O=C(C[C@H]1C[C@H]2c3cc(NC(=O)C4CCC4)ccc3O[C@H]2[C@@H](CO)O1)NCc1ccc(Cl)cc1,-2.37% (inactive)
14,CCC(=O)N1C[C@H](C)[C@H](OC)CN(C)C(=O)c2ccc(NC(=O)c3cnccn3)cc2OC[C@@H]1C,10.3% (inactive)
15,CN(C)CCCNC(=O)C[C@H]1C=C[C@@H](NC(=O)Cc2cccnc2)[C@H](CO)O1,13.4% (inactive)
16,C[C@H](CO)N1C[C@H](C)[C@@H](CN(C)C(=O)c2ccccc2)OCCCC[C@H](C)Oc2ccc(NC(=O)c3ccccc3)cc2C1=O,-18.6% (inactive)
17,COc1ccc(C(=O)Nc2ccc3c(c2)OC[C@H](C)N(C(C)=O)C[C@@H](C)[C@@H](OC)CN(C)C3=O)cc1,-11.8% (inactive)
18,COc1cccc(S(=O)(=O)Nc2ccc3c(c2)[C@@H]2C[C@@H](CC(=O)NCc4ccc(Cl)cc4)O[C@H](CO)[C@@H]2O3)c1,-2.95% (inactive)
19,CO[C@H]1CN(C)C(=O)c2ccc(NC(C)=O)cc2OC[C@@H](C)NC[C@H]1C,-8.55% (inactive)
20,COCC(=O)N(C)C[C@@H]1Oc2ncc(-c3ccccc3OC)cc2C(=O)N([C@@H](C)CO)C[C@@H]1C,16.6% (inactive)
21,CCC(=O)N1C[C@@H](C)[C@H](OC)CN(C)C(=O)c2ccc(NC(=O)COC)cc2OC[C@@H]1C,2.05% (inactive)
